Assay results: PubChem BioAssay
Active and inactive are the calls of the source.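 How the source made its calls, unless noted: active means binding below the plate cutoff, the plate median minus 3 SD, with a reading above zero; inconclusive means below the plate cutoff but reading exactly zero; inactive means the rest.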

Columns and labels:
[1] = reduced mouse 2C T cell binding to pMHC/ICAM-1 vesicles – MLPCN validation set, flow cytometry, LFA-1/ICAM-1 modulator project, pilot screen (AID 2523;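 active means response below a set limit, under 55% cells CD8-positive and vesicle-bound, and CD8 cells' 90th-percentile brightness under 279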;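 on vesicle binding response: mean PE anti-B7-1 fluorescence of CD8+ cells relative to row control; 100% = QL9-loaded vesicles with DMSO vehicle in the same plate row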); details: 2C mouse CD8+ T cells, at 7 µM, stronger effect = lower value; double positive events: measured here: CD8+/vesicle+ event percentage
[2] = biological target: Integrin beta-1 (Homo sapiens) + Integrin alpha-4 (Homo sapiens) (UniProt P13612+P05556); test: alpha4beta1 integrin LIBS antibody binding reduction – U937 cells, HUTS-21 mAb, flow cytometry, validation set, VLA-4 allosteric modulator project, pilot screen (AID 2674;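 active means inhibition above 50%, about 3 SD of the validation set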;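 further: antibody binding induced by the VLA-4 ligand LDV present at three times its Kd; 0% = LDV ligand with antibody and no compound and 100% = antibody without LDV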); details: HUTS-21 LIBS mAb binding, at 6.7 µM, stronger effect = higher value, binding induced by LDV ligand
Integrin beta-1 (Homo sapiens) + Integrin alpha-4 (Homo sapiens), sequence (P05556 whole entry, looked up): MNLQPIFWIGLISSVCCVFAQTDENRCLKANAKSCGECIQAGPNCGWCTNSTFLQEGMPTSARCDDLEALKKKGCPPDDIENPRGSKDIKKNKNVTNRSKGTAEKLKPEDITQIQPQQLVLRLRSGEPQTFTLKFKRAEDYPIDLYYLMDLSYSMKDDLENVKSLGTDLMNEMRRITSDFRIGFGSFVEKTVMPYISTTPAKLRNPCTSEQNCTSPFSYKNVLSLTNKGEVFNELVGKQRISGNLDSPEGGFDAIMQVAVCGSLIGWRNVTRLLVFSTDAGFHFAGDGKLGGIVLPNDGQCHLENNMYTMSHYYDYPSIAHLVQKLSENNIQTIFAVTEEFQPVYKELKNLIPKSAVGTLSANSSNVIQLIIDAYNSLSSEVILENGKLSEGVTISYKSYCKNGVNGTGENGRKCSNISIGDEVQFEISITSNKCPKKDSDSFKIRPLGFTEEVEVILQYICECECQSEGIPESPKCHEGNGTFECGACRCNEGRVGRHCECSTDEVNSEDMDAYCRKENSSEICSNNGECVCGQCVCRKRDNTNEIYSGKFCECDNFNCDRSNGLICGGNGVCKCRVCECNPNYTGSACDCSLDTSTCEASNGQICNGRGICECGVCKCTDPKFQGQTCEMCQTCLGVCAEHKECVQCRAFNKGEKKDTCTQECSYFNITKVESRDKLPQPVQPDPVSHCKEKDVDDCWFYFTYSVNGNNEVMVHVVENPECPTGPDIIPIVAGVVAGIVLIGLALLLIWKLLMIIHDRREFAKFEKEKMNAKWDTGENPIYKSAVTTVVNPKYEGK
Integrin beta-1 (Homo sapiens) + Integrin alpha-4 (Homo sapiens), sequence (P13612 whole entry, looked up): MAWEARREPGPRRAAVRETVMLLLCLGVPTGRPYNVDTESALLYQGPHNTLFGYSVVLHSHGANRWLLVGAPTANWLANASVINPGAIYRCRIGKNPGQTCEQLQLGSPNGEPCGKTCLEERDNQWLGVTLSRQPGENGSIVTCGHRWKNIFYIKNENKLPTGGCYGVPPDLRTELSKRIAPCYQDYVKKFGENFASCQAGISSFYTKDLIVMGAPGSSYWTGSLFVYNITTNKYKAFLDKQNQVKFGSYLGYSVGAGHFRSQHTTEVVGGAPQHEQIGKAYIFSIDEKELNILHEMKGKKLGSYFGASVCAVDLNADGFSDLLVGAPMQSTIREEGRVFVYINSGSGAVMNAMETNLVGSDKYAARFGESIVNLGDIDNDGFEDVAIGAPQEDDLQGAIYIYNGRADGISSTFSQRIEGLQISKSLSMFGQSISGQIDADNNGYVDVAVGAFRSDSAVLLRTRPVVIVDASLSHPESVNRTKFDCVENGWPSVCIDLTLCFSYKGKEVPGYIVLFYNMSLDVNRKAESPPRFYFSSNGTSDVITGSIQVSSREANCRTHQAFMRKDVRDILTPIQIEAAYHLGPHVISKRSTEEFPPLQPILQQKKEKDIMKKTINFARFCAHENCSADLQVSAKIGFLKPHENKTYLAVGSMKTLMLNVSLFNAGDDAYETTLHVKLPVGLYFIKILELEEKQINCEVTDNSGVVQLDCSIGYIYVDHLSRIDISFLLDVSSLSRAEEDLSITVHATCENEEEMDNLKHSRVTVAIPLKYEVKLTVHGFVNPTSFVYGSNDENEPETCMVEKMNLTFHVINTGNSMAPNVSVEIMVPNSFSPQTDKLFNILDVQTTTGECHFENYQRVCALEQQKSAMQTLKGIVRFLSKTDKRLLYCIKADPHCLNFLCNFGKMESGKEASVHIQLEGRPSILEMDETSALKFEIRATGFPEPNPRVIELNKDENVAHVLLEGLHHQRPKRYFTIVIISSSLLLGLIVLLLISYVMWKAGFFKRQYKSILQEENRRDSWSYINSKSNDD

[3] = calorie-restriction mimetic ROS inhibitors, yeast – validation compound set, pilot screen (AID 2706;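 active means superoxide response below 65% of plate, a cut near 3 SD across the whole screen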;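 further: yeast exposed to compound for one week at 30 degrees C before staining; 100% = mean of all compound wells on the same plate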); details: S. cerevisiae aging, superoxide DHE fluorescence; at 10 µM, stronger effect = lower value
[4] = biological target: Beta-adrenergic receptor kinase 1 (Homo sapiens) (UniProt P25098); test: GRK2 binders displacing RNA aptamer, biochemical, validation, human GRK2, bead flow cytometry (AID 488806;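 active means aptamer binding inhibition above 30%, about 3 SD of noise from non-fluorescent compounds; inactive means inhibition at or below 30%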); details: bead-bound GRK2, FAM-aptamer displacement, at 10 µM, stronger effect = higher value
Beta-adrenergic receptor kinase 1 (Homo sapiens), sequence (P25098 whole entry, looked up): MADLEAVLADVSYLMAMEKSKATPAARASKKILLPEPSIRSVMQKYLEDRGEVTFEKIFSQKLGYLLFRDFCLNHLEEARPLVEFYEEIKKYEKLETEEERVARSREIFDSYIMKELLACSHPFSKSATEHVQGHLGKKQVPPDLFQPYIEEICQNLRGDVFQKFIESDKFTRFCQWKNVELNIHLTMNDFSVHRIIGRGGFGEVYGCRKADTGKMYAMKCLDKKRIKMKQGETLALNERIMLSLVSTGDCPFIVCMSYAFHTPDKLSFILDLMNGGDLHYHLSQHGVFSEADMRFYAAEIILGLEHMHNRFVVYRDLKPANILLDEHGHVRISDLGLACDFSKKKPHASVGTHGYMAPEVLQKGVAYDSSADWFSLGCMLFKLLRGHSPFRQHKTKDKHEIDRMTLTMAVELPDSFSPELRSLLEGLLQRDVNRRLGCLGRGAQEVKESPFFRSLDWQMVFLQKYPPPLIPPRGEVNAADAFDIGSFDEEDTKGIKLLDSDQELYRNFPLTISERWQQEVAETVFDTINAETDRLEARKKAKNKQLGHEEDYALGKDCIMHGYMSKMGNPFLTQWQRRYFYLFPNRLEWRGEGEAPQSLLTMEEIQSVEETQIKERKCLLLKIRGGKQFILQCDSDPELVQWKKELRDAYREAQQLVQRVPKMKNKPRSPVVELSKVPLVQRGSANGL

[5] = biological target: AP-2 complex subunit beta (Homo sapiens) (UniProt P63010); test: beta-arrestin/AP2 interaction blockers – biochemical, validation set, GST-AP2 beads, flow cytometry, pilot screen (AID 504541;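 active means inhibition above 54%, about 3 SD of non-fluorescent compounds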;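 further: AP2 carries R879A mutation and is captured from E. coli lysate; bead-bound FITC arrestin peptide fluorescence measuring arrestin peptide binding to AP2; 0% = DMSO wells and 100% = excess unlabeled arrestin peptide control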); details: FITC arrestin peptide, at 10 µM, stronger effect = higher value, AP2 beta2 appendage fragment, R879A mutant
AP-2 complex subunit beta (Homo sapiens), sequence (P63010 whole entry, looked up, the tested form may be a part, one chain of several): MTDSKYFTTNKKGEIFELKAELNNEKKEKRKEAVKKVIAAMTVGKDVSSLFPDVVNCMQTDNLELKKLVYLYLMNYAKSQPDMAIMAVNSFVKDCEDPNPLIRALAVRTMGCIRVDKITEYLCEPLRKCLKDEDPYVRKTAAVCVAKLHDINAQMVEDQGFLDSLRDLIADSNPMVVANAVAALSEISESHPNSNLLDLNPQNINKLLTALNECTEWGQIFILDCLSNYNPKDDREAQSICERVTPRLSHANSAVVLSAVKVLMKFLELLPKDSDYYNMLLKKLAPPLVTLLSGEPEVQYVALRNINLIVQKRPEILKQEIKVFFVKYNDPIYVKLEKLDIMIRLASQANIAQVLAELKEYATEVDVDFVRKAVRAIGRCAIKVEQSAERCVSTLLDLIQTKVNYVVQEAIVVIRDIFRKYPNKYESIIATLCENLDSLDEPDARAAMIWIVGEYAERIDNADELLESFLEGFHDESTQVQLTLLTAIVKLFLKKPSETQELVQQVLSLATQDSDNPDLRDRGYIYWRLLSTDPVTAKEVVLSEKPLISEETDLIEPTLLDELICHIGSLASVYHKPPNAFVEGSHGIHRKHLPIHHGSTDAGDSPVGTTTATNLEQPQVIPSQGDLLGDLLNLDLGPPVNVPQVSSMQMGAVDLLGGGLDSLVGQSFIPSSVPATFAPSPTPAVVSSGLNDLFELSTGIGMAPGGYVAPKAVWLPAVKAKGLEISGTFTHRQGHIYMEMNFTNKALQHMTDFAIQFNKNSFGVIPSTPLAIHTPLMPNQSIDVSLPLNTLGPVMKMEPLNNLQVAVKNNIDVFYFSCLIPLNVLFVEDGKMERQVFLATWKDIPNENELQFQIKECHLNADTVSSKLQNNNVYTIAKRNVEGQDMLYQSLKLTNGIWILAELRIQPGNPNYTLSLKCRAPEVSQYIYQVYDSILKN

[6] = cytosolic pH regulators acting via V-ATPase – S. cerevisiae, pHLuorin, HTS validation (AID 504600; in the data active means response above about 15%;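 further: plate controls were DMSO for no effect and reference compound for full effect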); details: V-ATPase proton transport, at 10 µM, stronger effect = higher value
[7] = system: anti-desmoglein-3 scFv antibody binding to human DSG3; test: blockers of pathogenic pemphigus antibody–desmoglein-3 binding – biochemical, validation compound set, bead-based, flow cytometry, pilot screen (AID 588368); details: Protein G beads, DSG3-Fc, scFv-GFP binding, at 10 µM, stronger effect = lower value;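 further: signal is the median channel fluorescence of bead-bound GFP antibody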
[8] = Nile Red efflux blockade in pump-expressing yeast – validation compound set, multiplex, phenotypic, pilot screen (AID 588506;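 active means efflux inhibition above 0.42, the validation set average plus 4 SD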;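 further: Nile Red retained in cells so higher fluorescence means more efflux inhibition; 0 = negative control wells and 1 = enniatin B 25 µM full block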); details: S. cerevisiae pump-expressing triplex, Nile Red efflux flow cytometry; at 10 µM; stronger effect = higher value; the pumps come from Candida albicans
[9] = biological target: ATP-binding cassette sub-family B member 6 (Homo sapiens) (UniProt Q9NP58); test: blockers of ABCB6-driven porphyrin uptake – K562-ABCB6 cells, flow cytometry, validation set, pilot screen (AID 588550;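 active means inhibition above the screen-wide mean plus 3 SD, about 51%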;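 further: 0% = DMSO wells and 100% = benzethonium chloride 70 µM positive control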); details: K562-ABCB6 porphyrin accumulation, 1 h, at 10 µM, stronger effect = higher value
ATP-binding cassette sub-family B member 6 (Homo sapiens), sequence (Q9NP58 whole entry, looked up): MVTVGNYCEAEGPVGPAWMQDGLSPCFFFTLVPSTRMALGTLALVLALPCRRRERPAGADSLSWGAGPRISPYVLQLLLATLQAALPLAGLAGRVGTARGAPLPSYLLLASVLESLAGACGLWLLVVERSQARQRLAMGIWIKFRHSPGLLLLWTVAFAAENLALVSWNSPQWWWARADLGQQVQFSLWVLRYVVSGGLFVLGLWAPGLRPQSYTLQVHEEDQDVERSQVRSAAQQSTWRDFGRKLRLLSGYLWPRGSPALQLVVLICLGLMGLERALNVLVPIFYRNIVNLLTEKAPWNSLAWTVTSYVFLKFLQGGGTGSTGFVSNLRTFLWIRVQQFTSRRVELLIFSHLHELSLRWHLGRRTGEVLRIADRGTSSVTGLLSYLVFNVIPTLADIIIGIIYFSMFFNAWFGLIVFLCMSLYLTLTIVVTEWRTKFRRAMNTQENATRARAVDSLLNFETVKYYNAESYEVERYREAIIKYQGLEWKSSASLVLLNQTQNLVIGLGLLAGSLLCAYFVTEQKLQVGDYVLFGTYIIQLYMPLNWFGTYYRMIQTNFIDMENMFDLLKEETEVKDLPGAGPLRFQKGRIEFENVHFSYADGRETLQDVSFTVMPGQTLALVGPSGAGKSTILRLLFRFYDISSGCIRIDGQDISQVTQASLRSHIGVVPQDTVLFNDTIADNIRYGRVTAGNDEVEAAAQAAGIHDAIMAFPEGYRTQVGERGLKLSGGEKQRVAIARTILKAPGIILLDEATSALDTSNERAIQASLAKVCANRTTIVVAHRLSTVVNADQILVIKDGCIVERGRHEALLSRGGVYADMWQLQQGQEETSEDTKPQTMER

[10] = AML differentiation inducers, ER-HoxA9 marrow cells – cell-based, GFP/MAC1 double positive, flow cytometry, validation set, primary screen (AID 588685;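 active means differentiation response of at least 50%, scaled between solvent and reference control, from cells with both markers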;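 further: compound exposure lasts four days before antibody staining and flow analysis; 0% = DMSO wells and 100% = 5 µM fulvestrant positive control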); details: stronger effect = higher value, normalized: vehicle 0, fulvestrant 100
[11] = biological target: Beta-2 adrenergic receptor (Homo sapiens) (UniProt P07550); test: agonist-induced loss of surface beta2AR – cell-based, FAP fluorogen, flow cytometry, validation set, pilot screen (AID 504459;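 active means percent response above 42, roughly 3 SD of non-fluorescent test compounds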;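 further: agonist-driven loss of surface beta2AR via internalization measured by FAP dye flow cytometry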); details: Am2.2-beta2AR cells, at 10 µM, stronger effect = higher value
Beta-2 adrenergic receptor (Homo sapiens), sequence (P07550 whole entry, looked up): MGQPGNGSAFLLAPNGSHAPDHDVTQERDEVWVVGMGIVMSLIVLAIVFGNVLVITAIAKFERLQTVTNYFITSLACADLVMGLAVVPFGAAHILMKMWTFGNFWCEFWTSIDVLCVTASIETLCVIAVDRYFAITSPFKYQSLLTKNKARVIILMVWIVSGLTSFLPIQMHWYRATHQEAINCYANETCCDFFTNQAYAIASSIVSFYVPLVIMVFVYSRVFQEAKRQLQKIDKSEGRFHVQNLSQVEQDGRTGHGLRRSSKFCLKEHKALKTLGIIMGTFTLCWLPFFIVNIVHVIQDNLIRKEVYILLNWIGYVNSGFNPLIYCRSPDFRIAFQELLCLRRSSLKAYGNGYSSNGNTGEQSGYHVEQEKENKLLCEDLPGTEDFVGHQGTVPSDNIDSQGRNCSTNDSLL

In the case of `CCNCCC(CCC(C)C)c1ccc2c(c1)OCO2` (stereo not given), the double positive events [1] is reported as 54.2%, the vesicle binding response [1] is reported as 233% (inactive) and the inhibition [2] is reported as 9.09% (inactive). For the same compound, the superoxide response (% of plate) [3] was 103% (inactive), the aptamer binding inhibition [4] was -1% (inactive) and the inhibition [5] was -9.39% (inactive). For the same compound, the response [6] was -1.01% (inactive), the binding (% of control) [7] was 96.9% (inactive) and the efflux inhibition (fraction of control) [8] was -0.16 (inactive). The inhibition [9] was -3% (inactive) and the differentiation response [10] was 9.49% (inactive).
With `Nc1ncnc2c1ncn2C1OC(CO)C(O)C1O` (stereo not given) the double positive events [1] was 48.3%, the vesicle binding response [1] was 175% (inactive) and the inhibition [2] was -6.77% (inactive). The superoxide response (% of plate) [3] was 102% (inactive), the aptamer binding inhibition [4] was 3% (inactive) and the inhibition [5] was -4.3% (inactive). For the same compound, the response [6] was 0.12% (inactive), the binding (% of control) [7] was 110% (inactive) and the efflux inhibition (fraction of control) [8] was -0.01 (inactive). The inhibition [9] was 5% (inactive) and the differentiation response [10] was -18% (inactive).
With `CC1(C)CC(=O)C(C2(O)C(=O)Nc3ccccc32)CO1` (stereo not given) the double positive events [1] was 69%, the vesicle binding response [1] was 183% (inactive) and the inhibition [2] was 11.7% (inactive). For the same compound, the superoxide response (% of plate) [3] was 92.3% (inactive), the aptamer binding inhibition [4] was 3% (inactive) and the response [11] was 7.56% (inactive). The inhibition [5] was 0.15% (inactive), the response [6] was 2.36% (inactive) and the binding (% of control) [7] was 105% (inactive). The efflux inhibition (fraction of control) [8] was 0.12 (inactive), the inhibition [9] was 12% (inactive) and the differentiation response [10] was -16.8% (inactive).
For `COc1ccc(C2CNC(=O)C2)cc1OC1CCCC1` (stereo not given), the double positive events [1] was 53.3%, the vesicle binding response [1] was 151% (inactive) and the inhibition [2] was -8.64% (inactive). For the same compound, the superoxide response (% of plate) [3] was 104% (inactive), the aptamer binding inhibition [4] was -6% (inactive) and the inhibition [5] was 23.8% (inactive). The response [6] was -25.8% (inactive), the binding (% of control) [7] was 105% (inactive) and the efflux inhibition (fraction of control) [8] was -0.12 (inactive). For the same compound, the inhibition [9] was 7% (inactive) and the differentiation response [10] was -3.43% (inactive).
In the case of `CCOC(=O)c1cc2cc3ccccc3cc2[nH]1`, the double positive events [1] is reported as 70.4%, the vesicle binding response [1] is reported as 334% (inactive) and the inhibition [2] is reported as -1.79% (inactive). The superoxide response (% of plate) [3] was 81.1% (inactive), the aptamer binding inhibition [4] was 1% (inactive) and the response [11] was 15.9% (inactive). The inhibition [5] was -6.18% (inactive), the response [6] was -1.49% (inactive) and the binding (% of control) [7] was 99.1% (inactive). For the same compound, the efflux inhibition (fraction of control) [8] was -0.1 (inactive), the inhibition [9] was 6% (inactive) and the differentiation response [10] was 7.2% (inactive).
With `CCc1cccc2c1NC1(CCCC1)CC2C` (stereo not given) the double positive events [1] was 58.5%, the vesicle binding response [1] was 185% (inactive) and the inhibition [2] was -16.8% (inactive). For the same compound, the superoxide response (% of plate) [3] was 96.3% (inactive), the aptamer binding inhibition [4] was 4% (inactive) and the response [11] was 45.9% (active). For the same compound, the inhibition [5] was -1.05% (inactive), the response [6] was 1.08% (inactive) and the binding (% of control) [7] was 97.6% (inactive). For the same compound, the efflux inhibition (fraction of control) [8] was -0.06 (inactive), the inhibition [9] was -41% (inactive) and the differentiation response [10] was 10.4% (inactive).
For `COc1ccc(C(=O)OCc2cc3cccc(C)c3[nH]c2=O)cc1`, the double positive events [1] was 49.3%, the vesicle binding response [1] was 163% (inactive) and the inhibition [2] was 5.36% (inactive). For the same compound, the superoxide response (% of plate) [3] was 112% (inactive), the aptamer binding inhibition [4] was 0% (inactive) and the inhibition [5] was 8.12% (inactive). For the same compound, the response [6] was -29% (inactive), the binding (% of control) [7] was 96.4% (inactive) and the efflux inhibition (fraction of control) [8] was 0.06 (inactive). The inhibition [9] was 8% (inactive) and the differentiation response [10] was -29.3% (inactive).
With `Cn1c2ccc(CC(=O)O)cc2c2cc(CC(=O)O)ccc21` the double positive events [1] was 61.4%, the vesicle binding response [1] was 244% (inactive) and the inhibition [2] was 10.5% (inactive). For the same compound, the superoxide response (% of plate) [3] was 92.3% (inactive), the aptamer binding inhibition [4] was 3% (inactive) and the response [11] was -8.9% (inactive). For the same compound, the inhibition [5] was 2.08% (inactive), the response [6] was 1.83% (inactive) and the binding (% of control) [7] was 101% (inactive). For the same compound, the efflux inhibition (fraction of control) [8] was -0.21 (inactive), the inhibition [9] was 6% (inactive) and the differentiation response [10] was 8.8% (inactive).
For `Cc1c(CCOC(=O)CC23CC4CC(CC(C)(C4)C2)C3)sc[n+]1Cc1ccc([N+](=O)[O-])cc1`, the double positive events [1] was 59%, the vesicle binding response [1] was 208% (inactive) and the inhibition [2] was 8.15% (inactive). For the same compound, the superoxide response (% of plate) [3] was 98.4% (inactive), the aptamer binding inhibition [4] was -9% (inactive) and the inhibition [5] was -6.04% (inactive). For the same compound, the response [6] was 3.23% (inactive), the binding (% of control) [7] was 108% (inactive) and the efflux inhibition (fraction of control) [8] was 1.81 (active). For the same compound, the inhibition [9] was 6% (inactive) and the differentiation response [10] was 0% (inactive).
With `Oc1ccc(/C=C/c2cc(O)cc(O)c2)cc1` the double positive events [1] was 52.4%, the vesicle binding response [1] was 225% (inactive) and the inhibition [2] was -6.77% (inactive). For the same compound, the superoxide response (% of plate) [3] was 96.3% (inactive), the aptamer binding inhibition [4] was 2% (inactive) and the inhibition [5] was 7.43% (inactive). For the same compound, the response [6] was -1.9% (inactive), the binding (% of control) [7] was 97.2% (inactive) and the efflux inhibition (fraction of control) [8] was -0.43 (inactive). The inhibition [9] was 6% (inactive) and the differentiation response [10] was -16.4% (inactive).
In the case of `OCC1(CCOc2ccccc2)CCN(CCCn2cccn2)CC1`, the double positive events [1] is reported as 62.6%, the vesicle binding response [1] is reported as 287% (inactive) and the inhibition [2] is reported as 11.9% (inactive). The superoxide response (% of plate) [3] was 86.7% (inactive), the aptamer binding inhibition [4] was 0% (inactive) and the response [11] was 22.2% (inactive). For the same compound, the inhibition [5] was -9.04% (inactive), the response [6] was 3.24% (inactive) and the binding (% of control) [7] was 101% (inactive). For the same compound, the efflux inhibition (fraction of control) [8] was -0.39 (inactive), the inhibition [9] was 4% (inactive) and the differentiation response [10] was 7.2% (inactive).
With `COC(=O)c1cc(C(=O)NCCC(C)C)cc([N+](=O)[O-])c1` the double positive events [1] was 57.8%, the vesicle binding response [1] was 229% (inactive) and the inhibition [2] was 2.3% (inactive). For the same compound, the superoxide response (% of plate) [3] was 112% (inactive), the aptamer binding inhibition [4] was 4% (inactive) and the response [11] was 7.63% (inactive). The inhibition [5] was -12% (inactive), the response [6] was 2.1% (inactive) and the binding (% of control) [7] was 94.5% (inactive). The efflux inhibition (fraction of control) [8] was -0.13 (inactive), the inhibition [9] was 3% (inactive) and the differentiation response [10] was -15.2% (inactive).
With `Nc1ccc(N=Nc2ccccc2)c(N)n1` the double positive events [1] was 61.7%, the vesicle binding response [1] was 133% (inactive) and the inhibition [2] was 28.7% (inactive). For the same compound, the superoxide response (% of plate) [3] was 114% (inactive), the aptamer binding inhibition [4] was 3% (inactive) and the response [11] was -11.9% (inactive). For the same compound, the inhibition [5] was 4.28% (inactive), the response [6] was 6.54% (inactive) and the binding (% of control) [7] was 103% (inactive). The efflux inhibition (fraction of control) [8] was -0.26 (inactive), the inhibition [9] was 4% (inactive) and the differentiation response [10] was -5.97% (inactive).
